Laboratory results reported in PubChem BioAssay (Tox21).
Records with an inconclusive call do not appear. Values without a mark were called inactive. Active and inactive are the calls of the source. Calls come from the whole dose curve; as a rule, active = well fitted inhibition curve with a large enough effect in the repeat runs; inconclusive = weak or mixed curves; inactive = flat fitted curve, though single readings scatter.

The molecules below were run against Voltage-gated inwardly rectifying potassium channel KCNH2 (Homo sapiens) (UniProt Q12809) (assay: Human Ether-a-go-go-Related Gene (hERG) channel small molecule antagonists: fluorescence cell-based qHTS assay (AID 1671200; note: nearly all actives have a fitted effect of over 50% in size;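 for activity change, negative = inhibition: hERG-expressing U2OS cells given a thallium stimulus after FluxOR II dye loading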)). Conditions: hERG-U2OS cells, FluxOR thallium flux fluorescence; series mostly up to 76.8 µM; activity change, negative = inhibition: at the top concentration.
Voltage-gated inwardly rectifying potassium channel KCNH2 (Homo sapiens), sequence (Q12809 whole entry, looked up): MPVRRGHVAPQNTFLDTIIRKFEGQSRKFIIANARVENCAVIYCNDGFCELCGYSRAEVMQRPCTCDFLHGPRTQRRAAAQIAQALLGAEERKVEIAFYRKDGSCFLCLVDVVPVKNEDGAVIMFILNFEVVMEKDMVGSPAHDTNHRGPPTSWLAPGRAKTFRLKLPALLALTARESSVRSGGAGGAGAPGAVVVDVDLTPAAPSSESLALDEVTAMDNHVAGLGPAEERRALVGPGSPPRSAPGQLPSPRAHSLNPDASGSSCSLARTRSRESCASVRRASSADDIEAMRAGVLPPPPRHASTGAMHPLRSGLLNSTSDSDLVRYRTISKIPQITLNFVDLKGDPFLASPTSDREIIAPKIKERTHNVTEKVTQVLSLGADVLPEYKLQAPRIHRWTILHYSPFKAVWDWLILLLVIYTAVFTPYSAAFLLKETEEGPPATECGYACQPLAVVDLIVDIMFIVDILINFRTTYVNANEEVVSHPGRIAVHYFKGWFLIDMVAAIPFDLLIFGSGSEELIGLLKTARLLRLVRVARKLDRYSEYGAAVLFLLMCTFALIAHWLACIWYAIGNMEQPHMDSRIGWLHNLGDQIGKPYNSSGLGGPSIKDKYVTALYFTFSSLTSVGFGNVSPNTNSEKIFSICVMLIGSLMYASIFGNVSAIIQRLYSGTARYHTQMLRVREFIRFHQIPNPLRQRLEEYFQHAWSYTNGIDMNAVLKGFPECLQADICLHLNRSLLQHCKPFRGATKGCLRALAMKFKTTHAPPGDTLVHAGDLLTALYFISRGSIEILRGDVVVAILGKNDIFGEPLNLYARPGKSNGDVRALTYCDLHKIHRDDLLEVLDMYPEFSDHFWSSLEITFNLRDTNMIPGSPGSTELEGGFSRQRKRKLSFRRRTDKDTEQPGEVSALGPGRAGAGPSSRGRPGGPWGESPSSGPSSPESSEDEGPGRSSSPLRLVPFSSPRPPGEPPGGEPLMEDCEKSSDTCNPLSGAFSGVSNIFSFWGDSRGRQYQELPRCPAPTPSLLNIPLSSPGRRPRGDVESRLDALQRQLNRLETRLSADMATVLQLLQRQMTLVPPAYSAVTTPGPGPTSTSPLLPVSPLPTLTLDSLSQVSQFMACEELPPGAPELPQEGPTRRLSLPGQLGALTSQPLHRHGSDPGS
Method in brief: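 Channel function was assessed by thallium flux. Cells seeded the previous day and kept at 37 C took up FluxOR II dye over 1 h in the dark at room temperature, then sat another 10 min before stimulation.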
% is set by controls: 0 for no effect and ±100 for the full control effect; potency is the fitted concentration of half-maximal effect.

Compared with `CC(=O)N/N=C/c1ccc([N+](=O)[O-])o1`, `CC1(C)S[C@@H]2[C@H](NC(=O)C(c3ccccc3)S(=O)(=O)O)C(=O)N2[C@H]1C(=O)O` (stereo partly drawn) is higher in “activity change, negative = inhibition” value: -0.601% [at 35.3 µM] for the first, 3.53% [at 35.3 µM] for the second.

First: COC(=O)c1nc(Cl)c(Cl)nc1N
Second: CN1C(C(=O)Nc2ccccn2)=C(O)c2sccc2S1(=O)=O
The “activity change, negative = inhibition” value of the first is lower: -24.3% [at 35.3 µM] for the first, 1.27% [at 35.3 µM] for the second.

Going from `CC1=C(Br)C(=O)C(Br)=C/C1=C(/c1ccccc1S(=O)(=O)O)c1cc(Br)c(O)c(Br)c1C` to `CCOC(=O)[C@H](CCc1ccccc1)N[C@@H](C)C(=O)N(CC(=O)O)C1Cc2ccccc2C1`, the “activity change, negative = inhibition” value falls from 2.02% [at 35.3 µM] to -2.04% [at 35.3 µM].

First: C[C@H]1C[C@H](O)c2ccsc2S1(=O)=O
Second: C[C@]12CC[C@@H]3c4ccc(O)cc4CC[C@H]3[C@@H]1CC[C@@H]2OC(=O)CCC1CCCC1
The “activity change, negative = inhibition” value of the first is higher: 8.21% [at 35.3 µM] for the first, -9.43% [at 35.3 µM] for the second.

For `CC1(CN2CCC(n3c(=O)[nH]c4ccccc43)CC2)OCc2ccccc2-n2cccc21` (stereo not drawn), the Potency was 8.49 µM (active).
With `CCCC(C(=O)OCCN(CC)CC)(c1ccccc1)c1ccccc1` the Potency was 8.49 µM (active).
In the case of `Nc1ccc(N=Nc2ccccc2)c(N)c1`, the Potency is reported as 17 µM (active).

Going from `CC(O)c1ccccc1` (stereo not drawn) to `CCc1ccccc1`, the “activity change, negative = inhibition” value falls from 4.11% to 0.602%.

First: CCC1CO1 (stereo not drawn)
Second: CCCC(=O)C(=O)O
The “activity change, negative = inhibition” value of the first is higher: 2.08% for the first, 0.342% for the second.

First: C=CC(C)(CCC=C(C)C)OC(=O)CC(C)C (stereo not drawn)
Second: CCC(C)COC(=O)CC(C)C (stereo not drawn)
The “activity change, negative = inhibition” value of the first is lower: -13.3% for the first, 0.583% for the second.

Compared with `c1cc(N(CC2CO2)CC2CO2)ccc1Cc1ccc(N(CC2CO2)CC2CO2)cc1` (stereo not drawn), `c1ccc2c(c1)CCc1ccccc1N2` is higher in “activity change, negative = inhibition” value: -21.2% for the first, -21.1% for the second.

Compared with `C=CC(=O)[O-].C=CC(=O)[O-].[Zn+2]`, `CCOC(=O)/C=C/C(=O)OCC` is higher in “activity change, negative = inhibition” value: -1.94% for the first, -1.88% for the second.

First: N#[N+]c1ccc2c(S(=O)(=O)[O-])cccc2c1O
Second: O=C(OC(=O)c1ccccc1)c1ccccc1
The “activity change, negative = inhibition” value of the first is higher: 1.27% for the first, 0.0311% for the second.

Going from `CCCCC(CC)CN` (stereo not drawn) to `CCCCCCC(C)(C)C(=O)O`, the “activity change, negative = inhibition” value rises from -3.25% to 0.309%.

Compared with `N#CCCN(CCO)CCO`, `C=C(C)CCCC(C)CCO` (stereo not drawn) is higher in “activity change, negative = inhibition” value: -3.61% for the first, 0.507% for the second.

First: N#CCc1ccc(Cl)cc1Cl
Second: NC(=O)c1ccncc1
The “activity change, negative = inhibition” value of the first is higher: 3.03% for the first, -0.747% for the second.

Going from `CCC(OCCCOC)OC(C)=O` (stereo not drawn) to `CCCCCC#CC(=O)OC`, the “activity change, negative = inhibition” value rises from 0.259% to 0.516%.

Compared with `Cc1cc(C)c(N)cc1C`, `Cc1cscn1` is lower in “activity change, negative = inhibition” value: 1.15% for the first, -2.38% for the second.

First: COC(=O)CCS
Second: COC(=O)CS
The “activity change, negative = inhibition” value of the first is lower: 1.05% for the first, 13.9% for the second.

First: O=[N+]([O-])c1cc(C2CCCCC2)c(O)c([N+](=O)[O-])c1
Second: O=C(O)C[C@H](NC(=O)OCc1ccccc1)C(=O)O
The “activity change, negative = inhibition” value of the first is lower: -17.8% for the first, 1.39% for the second.

For `Cc1ccco1`, the “activity change, negative = inhibition” value was -0.319%.
